Shown are actives, neighbours in structure and some others; about 3.4% of the full set was active somewhere.
MITF act – activators of MITF-driven TRPM1 promoter reporter, primary screen, cell-based, SK-MEL-5, luciferase, single point. 300,000 tested, 0.75% active. SK-MEL-5 TRPM1-promoter luciferase, 24 h; % of positive control, neutral wells = 0. AID 588334, 2011. activation, % at 12.5 µM;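 active = mean activation of at least 80% with every replicate also reaching 80%; inconclusive = mean reaches 80% but some replicate falls short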;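 also: 0% = neutral control wells and 100% = parthenolide positive control wells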
miR-122 sensor – miR-122 Renilla sensor signal increase in Huh7, primary screen, miR-122 inhibitor project, cell-based, single point, plate reader; Huh7 miR-122 Renilla luciferase sensor, 48 h; neutral wells = 0, positive control = 100; activation (reporter increase), % at 12.5 µM; 340,000 tested, 0.3% active; AID 602342, 2012;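 active = mean replicate activation score at least 90 and every replicate individually at or above 90; inconclusive = only one of the two criteria met; inactive = neither criterion met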;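 also: higher luciferase means less miR-122 activity so hits act as miR-122 inhibitors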
esBAF inh – Bmi1 luciferase reporter increase in mESCs, primary screen, esBAF inhibitor project, mouse ES cells, Bmi1 luciferase knock-in, single point. reporter increase, % at 12.5 µM. 350,000 tested, 2% active. 24 h; 100% = twice the neutral-well signal. AID 602393, 2012; in the data active = activation above about 40%; inconclusive = no clear call, values can overlap the other calls;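 also: 0% = median of the plate's neutral control wells and 100% = double that signal; a rise in the Bmi1 reporter signal indicates esBAF inhibition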
HIV Env fusion – inhibitors of HIV-1 Env-driven cell-cell fusion, primary screen, HeLa-JRFL effector, CEM21 target cells, luciferase | AID 651610, 2012 | 360,000 tested, 1.1% active | inhibition, % at 12.3 µM;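 active = mean replicate inhibition score of at least 50 and every replicate individually at or above 50; inconclusive = only one of the two criteria met; inactive = mean below 50 and not all replicates reaching 50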;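 also: 0% = plate neutral controls and 100% = maraviroc near 300 nM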
Wnt act – Wnt/beta-catenin pathway activators, primary screen, cell-based, plate reader, single point; 300,000 tested, 1.2% active; AID 743398, 2014; Wnt/beta-catenin reporter cell assay, activator; activation, % at 9.35 µM; in the data active = activation above about 30%, passing the limit was not always enough; inconclusive = no clear call, values can overlap the other calls;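 also: 0% = neutral control wells and 100% = positive control wells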
The depositor's hits bear a star; ? = inconclusive; . = not tested or not shown; [ ] = remark or other dose.

SMILES	MITF act	miR-122 sensor	esBAF inh	HIV Env fusion	Wnt act
O=C(Nc1ccc2c(c1)OCCO2)C1CCN(S(=O)(=O)c2ccc3c(c2)OCCO3)CC1	9.5	3.9	4.4	5.9	-2.4
NS(=O)(=O)OCC1CCCCC1	-4.2	-4.5	-2.9	12.3	-0.9
O=C(C[n+]1cc(-c2ccc(F)cc2)n2c1CCC2)c1cccs1	.	1.0	46.0*	-62.0	-1.8
COCC(=O)N1[C@H](CO)[C@H](c2ccc(C#Cc3ccccc3F)cc2)[C@@H]1C#N	.	.	-2.5	3.2[16.7 µM]	.
COc1ccc(CCNC(=O)c2cccc([N+](=O)[O-])c2)cc1OC	3.7	.	.	-125.3	-0.9
COc1ccc(S(=O)(=O)Nc2ccc3c(c2)CC(=O)N([C@@H](C)CO)C[C@H](C)[C@H](CN(C)S(=O)(=O)c2cn(C)cn2)O3)cc1	.	5.7[16.7 µM]	-0.9	16.1[16.7 µM]	.
CCn1cnc2c(Nc3cc(F)cc(F)c3)nc(C#N)nc21	70.1	-1.3	56.5*	-42.5	26.3
O=C(N/N=C/c1ccc[nH]1)c1ccc(O)cc1	19.0	.	.	7.3	-1.9
COC(=O)CN1C(c2ccc(OC)cc2)=Nc2ccc(Cl)cc2C1c1ccccc1 (configuration not stated)	-2.7	.	.	0.7	.
NC(=O)c1ccccc1OCC(=O)Nc1ccc(Cl)c(Cl)c1	64.4	.	.	-191.5	39.9*
Cc1ccccc1C1CCCN(C(=O)c2cc(COc3c(F)cccc3F)on2)C1 (configuration not stated)	3.6	0.5	-2.4	15.5	15.2
Oc1ccc(Cl)cc1-c1cc(C(F)(F)C(F)F)nc(-c2ccccc2)n1	.	.	.	66.5*	.
COc1ccc(NC(=O)Nc2ccc3c(c2)C(=O)N([C@@H](C)CO)C[C@@H](C)[C@@H](CN(C)C(=O)Nc2cccc4ccccc24)OCCCC[C@H](C)O3)cc1	.	-2.1[16.7 µM]	-0.2	12.1[16.7 µM]	.
Nc1ccccc1SC1CC(=O)N(c2ccc3c(c2)OCCO3)C1=O (configuration not stated)	.	.	.	-23.3	35.0*
Fc1cccc(NCc2cn3ccccc3n2)c1	.	-4.9	60.3*	-167.6	.
Cc1ccc(S(=O)(=O)N[C@H]2CC[C@@H](CCn3cc(-c4cccc(F)c4)nn3)O[C@@H]2CO)cc1	.	.	8.2	12.7[16.7 µM]	.
O=C(NCCc1ccccc1)c1cccnc1	44.6	2.8	26.1	-36.9	34.1*
N#C/C(=N\Nc1cccc(F)c1)C(=N)N1CCCCCC1	?	.	.	-44.8	12.8
Cc1ccc(NC(=O)NC2CCCCC2)cc1Cl	?	21.9	85.2*	-206.5	.
CCCNC(=O)C[C@@H]1CC[C@@H]2[C@H](COc3ccc(NC(=O)c4cccc(C(F)(F)F)c4)cc3C(=O)N2C)O1	.	1.4[16.7 µM]	2.2	4.1[16.7 µM]	.
Cn1nc(CC(=O)NC2CCCCCCCCCCC2)c2ccccc2c1=O	-9.1	-4.6	-4.9	36.3	-9.1
Nc1nc(-c2cc3ccccc3o2)cs1	102.3*	8.8	?	-93.7	55.6*
O=C(c1ccc2c3n(nc2c1)-c1ccc(Cl)cc1CO3)N1CCCCC1	102.6*	0.3	47.4*	-173.2	?
C/C(=N\NC(=O)c1ccc(Cl)cc1)c1cccc(NC(=O)c2cccnc2)c1	48.6	-3.3	23.7	-153.7	4.4
O=C(C[C@H]1CC[C@H]2[C@@H](COC[C@@H](O)CN2Cc2nccs2)O1)NCc1ccc(Cl)cc1	.	3.6[16.7 µM]	3.0	.	.
SMILES	MITF act	miR-122 sensor	esBAF inh	HIV Env fusion	Wnt act
CCSc1nnc(NC(=O)C2CCCCC2)s1	.	-0.3	44.3*	-67.8	.
CCS(=O)(=O)Nc1ccc2c(c1)C(=O)N(C)C[C@H](OC)[C@@H](C)CN(Cc1nccs1)[C@H](C)CO2	.	1.9[16.7 µM]	-1.2	.	.
Cc1ccc(NC(=O)c2cnn(-c3ccccc3)c2NC(=O)c2ccco2)cc1C	20.5	-0.3	55.2*	.	10.5
NS(=O)(=O)c1ccc(CCNC(=O)c2ccccc2Cc2ccccc2)cc1	-5.8	2.1	1.4	5.6	30.8*
Cc1onc(-c2ccccc2)c1C(=O)NC1CCC(C)CC1 (configuration not stated)	6.1	-5.8	-1.2	.	444.0*
COCCCNc1ccn2nc(-c3ccccc3)cc2n1	.	-6.6	-62.0	62.9*	-20.6
CO[C@H]1CN(C)C(=O)c2ccc(NC(=O)C3CC3)cc2OC[C@@H](C)N(Cc2ccccc2)C[C@@H]1C	.	-8.0[16.7 µM]	2.6	.	.
CC1CCCCC12NC(=O)N(CC(=O)Nc1ccc3c(c1)OCO3)C2=O (configuration not stated)	.	1.6	-1.7	-25.5	-2.4
Cc1nc(NC(=O)c2ccccc2)sc1Cc1ccc2c(c1)OCO2	25.4	-4.3	53.0*	-5.7	.
CCS(=O)(=O)N1CCCC(c2nc(-c3cccc(OC)c3)no2)C1 (configuration not stated)	56.0	-5.1	67.4*	.	10.1
O=C(Cc1ccc(Br)cc1)N1CCCCCC1	.	-9.0	56.8*	.	.
CCN(CC)c1ccc(NC(=O)COc2ccccc2C#N)cc1S(=O)(=O)Nc1ccccc1OC	3.3	287.5*	.	-9.1	-1.1
COC(=O)c1ccc2c(c1)N(C)CCS2	5.2	-2.8	-3.5	-6.8	0.5
C[C@@H]1CN([C@H](C)CO)C(=O)c2cc(C#CC3CCCC3)cnc2O[C@@H]1CN(C)Cc1ccncc1	.	3.6[16.7 µM]	-1.9	-13.7[16.7 µM]	.
COc1ccc(-c2cnc3c(c2)C(=O)N([C@@H](C)CO)C[C@@H](C)[C@@H](CN(C)C(=O)C2CCCCC2)O3)cc1	.	4.4[16.7 µM]	-3.5	.	.
CCn1ccnc1[C@@H]1C[C@H]2CN(Cc3cccc(Cl)c3)C(=O)[C@]23CCCN13	-7.3	-7.6	.	-9.0	-0.2
O=C(CCNS(=O)(=O)c1ccccc1)N1CCCCCC1	11.8	0.5	20.8	-7.9	3.7
COc1ccc(-c2ccc3c(c2)[C@@H]2[C@@H](CCN2S(=O)(=O)c2ccccc2F)[C@@H](CO)N3)cc1	.	-7.6[16.7 µM]	-2.3	.	.
Nc1c(C(=O)Nc2ccc3c(c2)OCCO3)nnn1Cc1cccc(Br)c1	102.0*	55.5	55.0*	-46.0	42.2*
COc1ccc(C(=O)NCCc2c[nH]c3ccccc23)cc1	.	.	54.2*	-71.9	8.9
CC(C)NC(=O)C1C(c2ccc(C(F)(F)F)cc2)=Nc2ccccc2N1C(=O)c1ccco1 (configuration not stated)	.	.	.	0.2	-0.7
COc1ccc(/C(N)=N/OC(=O)c2cccc([N+](=O)[O-])c2)cc1	24.7	5.2	64.1*	.	.
COc1cccc(-c2ccc3c(c2)O[C@H](CN(C)Cc2ccncc2)[C@H](C)CN([C@@H](C)CO)S3(=O)=O)c1	.	-13.5[16.7 µM]	0.5	-14.9[16.7 µM]	.
COCc1cc(C)nc2sc(C(=O)Nc3cccc(OC)c3)c(N)c12	.	-3.3	67.2*	-80.3	-2.3
O=C(/C=C/c1ccccc1Cl)NCc1ccccc1	39.1	-0.7	52.8*	-25.1	-4.6
Cc1ccc(CNc2nc3ccccc3n2C)o1	.	.	42.4*	-89.1	9.5
CCN(CC)S(=O)(=O)c1cccc(C(=O)NC(C)C(c2cccs2)N2CCCC2)c1 (configuration not stated)	-0.4	.	.	-1.3	-0.9
O=C(Nc1cccnc1)c1ccc(F)cc1	19.3	6.8	1.8	-26.1	-1.4
